Screening data deposited in PubChem BioAssay by several laboratories.
TNAP act DEA: human TNAP enzyme activators, primary screen, biochemical, luminescent, intermediate phosphate acceptor level; Alkaline phosphatase, tissue-nonspecific isozyme (Homo sapiens), P05186; purified TNAP, CDP-star luminescence, 100 mM DEA, 30 min; active compounds read high; scale: 0 levamisole-inhibited, 1 vehicle-only enzyme; activation factor at 20 µM; 64,000 tested, under 10 active;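 active means activation factor of at least 2 at 20 µM, relative to controls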
HePTP inhibitor: inhibitors of human HePTP phosphatase, primary screen, biochemical, absorbance, leukemia target | inhibition, % at 20 µM | Tyrosine-protein phosphatase non-receptor type 7 (Homo sapiens), P35236 | recombinant HePTP phosphatase activity, OD absorbance | AID 521, 2006 | actives 0.64% (n = 110,000); in the data active means inhibition above about 50%;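 further: plate controls were vehicle for no effect and reference inhibitor for full effect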
Calb biofilm kill: clotrimazole potentiators killing Candida biofilms, primary screen, with clotrimazole, Alamar Blue; actives 0.14% (n = 85,000); inhibition, % at 6 µM; C. albicans biofilm + clotrimazole;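 active means inhibition above 20%; inactive means inhibition below 20%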;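 further: preformed 24 hr biofilms exposed to compound for 48 hr; 0% = biofilm without compound and 100% = blank killed by clotrimazole plus chlorhexidine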
DAT uptake mod: changed hDAT dopamine uptake under cocaine IC80, either direction, primary screen, cocaine antagonist project, cell-based, LLC-PK1 hDAT, [14C]-dopamine uptake, MLSMR. Sodium-dependent dopamine transporter (Homo sapiens), Q01959. LLC-PK1 hDAT cells, [14C]-dopamine uptake with cocaine IC80; actives deviate in either direction. B-score at 10 µM. actives 1.3% (n = 110,000). AID 449768, 2010;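 active means Z score or B-score, a plate-position-corrected score, falls beyond the plate's 99.7% confidence bounds, in either direction; inactive means both scores lie inside the 99.7% bounds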;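 further: scored against the spread of the other compound wells on the same plate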
D1 allo mod: D1 CRE-luciferase signal change, two-sided – cell-based, HEK293 D1, dopamine EC30, D1 allosteric modulator project, primary screen; D(1A) dopamine receptor (Homo sapiens), P21728; dopamine EC30 potentiation; actives deviate in either direction; B-score at 10 µM; actives 5.9% (n = 58,000);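 active means luminescence count or its row- and column-corrected plate score outside the 99.7% band of the plate's sample wells, on either side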
Target sequence (P21728 whole entry, looked up): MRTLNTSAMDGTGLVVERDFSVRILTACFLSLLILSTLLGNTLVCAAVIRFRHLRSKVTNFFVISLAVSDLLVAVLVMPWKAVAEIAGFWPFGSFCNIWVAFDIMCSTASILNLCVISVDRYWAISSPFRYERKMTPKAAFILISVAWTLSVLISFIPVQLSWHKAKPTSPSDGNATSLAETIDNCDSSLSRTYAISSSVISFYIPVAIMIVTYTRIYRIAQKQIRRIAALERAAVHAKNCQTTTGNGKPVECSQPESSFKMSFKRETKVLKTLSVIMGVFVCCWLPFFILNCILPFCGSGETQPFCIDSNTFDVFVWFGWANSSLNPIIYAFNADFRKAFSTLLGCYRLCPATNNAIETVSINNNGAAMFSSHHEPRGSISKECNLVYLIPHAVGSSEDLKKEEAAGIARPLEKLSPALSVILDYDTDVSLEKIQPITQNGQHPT
PLAP activator: PLAP enzyme activators, biochemical, luminescence, HTS | Alkaline phosphatase, placental type (Homo sapiens), P05187 | purified PLAP enzyme, luminescent substrate read-out; active compounds read high | activation fold at 20 µM | actives 1.2% (n = 96,000); in the data active means activation fold above about 2
D1 PAM confirm: D1 receptor positive allosteric modulators, retest, confirmation, cell-based, HEK293 D1, CRE-luciferase, duplicate; dopamine EC30 potentiation; active compounds read high; luminescence at 10 µM; shares compounds with D1 allo mod; actives 88% (n = 2,200); AID 642, 2007;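 active means luminescence in either of two replicates above the same-plate mean plus 3 SD of the low-dose dopamine control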
D1 no dopamine: D1 receptor agonism without dopamine, confirmation, mechanism study for D1 allosteric modulator project, cell-based, HEK293 D1, CRE-luciferase, secondary assay 1 | shares compounds with D1 allo mod | luminescence, no dopamine; active compounds read high | luminescence at 10 µM | actives 0.8% (n = 1,900) | AID 646, 2007; in the data active means luminescence above about 3900
Isoprot counter: isoproterenol response counter-screen activity for D1 modulators; shares compounds with D1 allo mod; HEK293 D1 CRE-luciferase, isoproterenol EC30 counter-screen; active compounds read high; luminescence at 10 µM; actives 63% (n = 2,200); AID 647;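 active means luminescence in either replicate above plate mean of wells with a partly effective reference agonist dose plus 3 SD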;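 further: isoproterenol raises cAMP through native beta-adrenoceptor Gs so signal bypasses D1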
Starred values were filed as active, the others as inactive; . = no result given. Only a selection was taken, and hits are over-represented in it overall.

SMILES	TNAP act DEA	HePTP inhibitor	Calb biofilm kill	DAT uptake mod	D1 allo mod	PLAP activator	D1 PAM confirm	D1 no dopamine	Isoprot counter
Cc1ccc(/C=C2/SC(=S)N(CCC(=O)N3CCCCC3)C2=O)cc1	.	-15.5	.	.	.	.	.	.	.
O=C(c1cccc(F)c1)N1CCc2ccccc2C1	0.8	2.1	3.2	-0.714	4.61*	0.9	9556*	12280*	3248
CCN(CC)c1ccc(/C=C2/C=C(c3ccc(C)cc3)OC2=O)cc1	.	-1.5	.	.	.	.	.	.	.
Cc1ccccc1Cn1c(=O)n(CCCC(=O)NCc2ccco2)c(=O)c2ccccc21	1	-6.6	7.3	0.219	5.52*	.	11052*	1848	4208*
Nc1ccc(O)c(-c2nc3ccccc3s2)c1	0.9	2.3	-3.6	-0.00833	-0.342	1	.	.	.
Cc1ccccc1NC(=O)c1nc[nH]c1C(=O)NCc1ccccc1	1	-7.2	7.6	-0.479	5.09*	1.4	14280*	1616	2836
CCOc1ccc(-c2nnc(-c3ccco3)o2)cc1OCC	0.9	8.9	-7.8	1.15	15.4*	1.2	17272*	1612	4000*
CNc1nc(C)nc(-c2ccccc2O)n1	0.9	4.9	-0.4	.	9.09*	0.9	23276*	1644	4072*
CCOc1ncccc1C(=O)Oc1ccc2c(c1)OCO2	1	-3.4	-3.2	0.678	3.17*	0.8	8328*	2048	2964*
C/C(=C\C(=S)Nc1ccccc1)Nc1ccc(Cl)cc1	.	-14.8	.	.	.	.	.	.	.
CC(C)(C)Cc1nnc(NS(C)(=O)=O)s1	.	.	7.8	-0.692	.	.	.	.	.
CCN1C(=O)c2cccc3c(S(=O)(=O)Nc4ccccn4)ccc1c23	1	2.1	0.5	-0.274	2.5*	1.2	5724*	1712	2824
CCCn1c(=O)c2ccccc2n2c(SCC(=O)c3ccc(CC)cc3)nnc12	.	.	7.3	0.503	.	0.9	.	.	.
CSc1ccc(/C=C2/SC(=O)N(CN3CCOCC3)C2=O)cc1	.	9.6	.	.	.	.	.	.	.
O=S(=O)(Nc1cccc(-c2nc3cccnc3s2)c1)c1ccc2c(c1)OCCO2	0.9	5.0	0.0	0.572	4.65*	1.2	8604*	1424	3144
CCOC(=O)N1CCC(NC(=O)CSCc2nc(-c3cccc(OC)c3)oc2C)CC1	0.9	1.7	-4.9	-0.00127	0.0196	1.3	.	.	.
COc1ccc(N(CC(=O)N2CCOCC2)S(=O)(=O)c2ccccc2[N+](=O)[O-])c(OC)c1	.	-5.7	.	.	.	.	.	.	.
COc1cc2c(cc1NCc1ccc(OC)c(OC)c1OC)oc1ccccc12	.	3.1	.	.	.	.	.	.	.
O=C(/C=C/c1ccc2c(c1)OCO2)N1CCCC1	.	-6.4	.	.	.	.	.	.	.
O=C(c1ccco1)N1CCN(c2ncnc3c(-c4ccccc4)nsc23)CC1	1.1	0.2	5.4	0.113	-0.555	0.9	.	.	.
CCOC(=O)C1=C(N)n2c(s/c(=C\c3cccs3)c2=O)=C(C(=O)OCC)C1c1cccs1 (stereo not drawn)	0.9	4.5	2.6	-0.308	4.57*	1.1	10396*	1664	4364*
N#Cc1nc(-c2ccco2)oc1NCc1ccco1	0.9	-13.3	2.7	-1.27	9.47*	0.8	13820*	1564	3364*
O=C(N=Nc1c(O)n(CN2CCCCCC2)c2ccc(Br)cc12)c1cccnc1	.	-14.1	.	.	.	.	.	.	.
Cn1c(NC(=O)c2cccc(C(F)(F)F)c2)cc(=O)n(C)c1=O	0.8	7.8	5.9	-0.585	6.95*	.	17760*	1560	3820*
CCOC(=O)CNC(=O)CSc1nc2cccnc2n1C1CCCCC1	0.8	5.3	-0.4	0.674	7.64*	1	13776*	.	3452*
SMILES	TNAP act DEA	HePTP inhibitor	Calb biofilm kill	DAT uptake mod	D1 allo mod	PLAP activator	D1 PAM confirm	D1 no dopamine	Isoprot counter
N#Cc1nc(-c2ccccc2F)oc1NCc1cccc2c1OCO2	0.9	9.0	6.3	-0.3	21.3*	0.9	21008*	1688	6516*
O=C1C(=O)c2ccccc2C(O)=C1[N+](=O)[O-]	.	-0.7	.	.	.	.	.	.	.
CC(C#N)Sc1nc2ccccc2c(=O)n1-c1ccccc1 (stereo not drawn)	1	-5.1	5.9	0.0192	9.23*	0.9	22624*	1776	6128*
CN1CCN(c2ccc(Cl)cc2NC(=O)c2cccc(S(=O)(=O)N(C)C)c2)CC1	0.9	6.4	4.1	0.26	5.21*	1.8	13264*	1580	2544
O=c1c2ccccc2nc(Cc2ccccc2)n1-c1cccc2ccccc12	.	0.3	.	.	.	.	.	.	.
CCOc1cc(-c2c(C#N)c(N)nc3c2CCCC3C)ccc1O (stereo not drawn)	0.9	0.1	-3.1	2.39	5.54*	0.9	8596*	1588	3856*
Cc1ccc(Nc2nc(N)nc(CSc3nncn3C)n2)cc1	.	.	6.8	-0.633	.	.	.	.	.
CCOC(=O)c1oc2nc(C(C)C)c3c(c2c1N)CC(C)(C)OC3	1	-13.7	-2.2	1.05	4.66*	1.1	6644*	1544	2908*
CCn1cnc2scc(-c3ccccc3)c2c1=O	0.9	3.0	-1.5	0.75	14.8*	1	14788*	.	3448*
CCn1c(SCC(=O)OCc2ccccc2)nc2c1c(=O)n(C)c(=O)n2C	1	-1.2	4.5	0.419	3.95*	1.2	5976	1308	2740
COc1cc(OC)cc(C(=O)Nc2ccc(-c3ccc(NC(=O)c4cc(OC)cc(OC)c4)c(OC)c3)cc2OC)c1	.	-1.8	.	.	.	.	.	.	.
Cc1[nH]nc2c1C(c1ccc(F)cc1)C1=C(CC(C)(C)CC1=O)N2 (stereo not drawn)	1	8.0	-4.0	0.246	6.27*	0.9	12860*	1600	2756
COc1cccc(OC)c1OCC(O)CN1CCN(c2ccccc2)CC1 (stereo not drawn)	1	6.2	.	-0.61	-2.85	1.1	.	.	.
COc1cc(-c2nc(-c3ccc(C)nc3OC)no2)cc(OC)c1OC	0.9	-7.7	4.5	.	-0.115	1	.	.	.
CCNc1nc(Oc2ccc(C(=O)OCC)cc2)nc(SC)n1	0.9	-1.3	.	0.926	-0.64	1	.	.	.
